Data: PubChem BioAssay (NCI)
Several values for one entry are separate records, joined by “and”; a condition that tells them apart may be missing. Equal entries are not always repeated. About 83,000 compounds went through this panel and 20% of them were active in at least one assay; those are over-represented in the sample as a whole.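 Activity criterion: percent growth below 10, measured after cells in 96-well plates were exposed to a single compound concentration for 48 hours.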 Activity calls are given as the source filed them.

These compounds were tested on MDA-MB-468 breast (assay: NCI-60 one-dose screen, 48 h (100 = growth as untreated, 0 = no growth, -100 = all killed)). Conditions: 10 µM unless noted.
With `C/C(Cc1ccc(Cl)cc1)=C(\c1ccc(OCCN2CCCCCC2)cc1)c1ccc(OC(=O)Cc2ccccc2)cc1` the growth was 69% (inactive).
In the case of `O=C(CSc1nnc(-c2ccc(Cl)cc2)n1-c1ccccc1)Nc1ccc(Cl)cc1`, the growth is reported as 4.06% (active).
For `COc1ccc2nc3cc(Cl)ccc3c(NCCCNCCO)c2c1`, the growth was -34.1% (active).
With `N#Cc1ncc(Br)c(NC2CCCCCC2)n1` the growth was 91.9% (inactive).
In the case of `Cc1cccnc1NC(=S)Nc1ncccc1C`, the growth is reported as 71.9% (inactive).
`COc1cc(C(=O)/C=C/c2c[nH]c3ccccc23)cc(OC)c1OC` was tested, and the growth was -5.45% (active).
With `CCCCn1c(=O)[nH]c2c(c1=O)C(c1ccc(Cl)cc1)c1c([nH]c(=O)n(CCCC)c1=O)N2` the growth was 108% (inactive).
`COc1ccc(S(=O)(=O)N2CCN(C)CC2)cc1NC(=O)c1[nH]c(C)c2c1CCCCC2=O` was tested, and the growth was 39.8% (inactive).
With `CN1CCN(Cc2ccc(NC(=O)c3[nH]ncc3Nc3ccnc4ccnn34)cc2)CC1` the growth was 65.6% (inactive).
For `COc1ccc(C(=O)c2cc(OC)c(OC)c(OC)c2)cc1/C=C/C(=O)c1ccc2c(c1)OCO2`, the growth was 9.38% (active).
`O=C1c2cccnc2C(=O)c2c1c(C(=O)OCCc1ccccn1)c1ccccn21` was tested, and the growth was -23% (active).
With `COc1ccc(-c2cn[nH]c2-c2cc(OC)c(OC)c(OC)c2)cc1N` the growth was -13.3% (active) and -29.2% (active).
For `CN(C)c1ccc(N=Nc2ccc(Br)cn2)c(O)c1`, the growth was -6.7% (active).
With `CC1=C(C(=O)Nc2ccc(F)cc2)C(c2ccc(Cl)cc2)C2=C(CC(C)(C)CC2=O)N1` (centres undefined) the growth was 89.4% (inactive).
